Values joined by “and” are separate entries in the source; they are usually repeats but may differ in a detail not shown here. Identical values can stand only once. Results filed as inconclusive are left out. A call without a number means that no potency is given here. Some compounds were tested as several samples or in several runs, with calls that do not always agree. Active and inactive are the calls of the source. Unless noted, calls come from the whole dose curve; as a rule, active = well fitted curve in the direction sought with a large enough effect in the repeat runs; inconclusive = weak or mixed curves; inactive = no such curve, though single readings can be large; an effect the other way counts as inactive or inconclusive.
Key:
[1] = qHTS assay to identify aromatase inhibitors - cell viability counter screen (AID 743084);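 note: cells stimulated with testosterone during compound exposure; nearly all actives have a fitted effect of over 55% in size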
[2] = biological target: Aryl hydrocarbon receptor (Homo sapiens) (UniProt P35869); assay: qHTS assay to identify small molecule that activate the aryl hydrocarbon receptor (AhR) signaling pathway (AID 743085); note: nearly all actives have a fitted effect of over 15% in size; note: potency is the fitted concentration of half-maximal effect;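 for activation: HG2L7.5c1 human HepG2 liver cells with stably integrated DRE-driven firefly reporter; series mostly up to about 70 µM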
Procedure, shortened: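 Cell line HG2L7.5c1 (human hepatoma, 20× DRE-luc). Plated, 5 h 37C, compound/DMSO added, 24 h 37C. CellTiter-Fluor 30 min 37C → fluorescence; then ONE-Glo 30 min RT → luminescence.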

[3] = qHTS assay to identify small molecule that activate the aryl hydrocarbon receptor (AhR) signaling pathway - cell viability counter screen (AID 743086);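 note: HepG2 liver cells carrying the AhR DRE luciferase reporter; series mostly up to about 70 µM; nearly all actives have a fitted effect of over 45% in size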
Procedure, shortened: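 Cytotoxicity counter screen: CellTiter-Fluor signal (30 min, 37 C) in 4000 HepG2 cells/well carrying the DRE-luciferase reporter, following 24 h compound exposure at 37 C.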

[4] = biological target: Peroxisome proliferator-activated receptor gamma (Homo sapiens) (UniProt P37231); assay: qHTS assay to identify small molecule agonists of the peroxisome proliferator-activated receptor gamma (PPARg) signaling pathway (AID 743094; active = well fitted activation curve with a large enough effect in the signal ratio in the repeat runs, not every such curve was filed as active; the % refers to the signal ratio)
Procedure, shortened: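 Following 5 h plating at 37C, PPARg-bla HEK293H cells receive compound or DMSO for 17 h; fluorescence intensity is recorded after LiveBLAzer B/G loading for 1 h at room temperature.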

[5] = biological target: Peroxisome proliferator-activated receptor gamma (Homo sapiens) (UniProt P37231); assay: qHTS assay to identify small molecule antagonists of the peroxisome proliferator-activated receptor gamma (PPARg) signaling pathway (AID 743191; calls by dose curve; note: series mostly up to about 63 µM; nearly all actives have a fitted effect of over 30% in size)
Procedure, shortened: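 Beta-lactamase reporter under UAS control in HEK293H PPARg-bla cells; compound treatment 17 h at 37C. Read-out: fluorescence intensity after 1 h room-temperature incubation with LiveBLAzer B/G FRET substrate.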

[6] = qHTS assay to identify small molecule antagonists of the peroxisome proliferator-activated receptor gamma (PPARg) signaling pathway - cell viability counter screen (AID 743194); note: nearly all actives have a fitted effect of over 55% in size
Procedure, shortened: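 Viability was measured as CellTiter-Glo luminescence in GeneBLAzer PPARg UAS-bla HEK293H cells. These cells had been exposed 17 h at 37 C to compounds together with rosiglitazone at 50 nM final, with the beta-lactamase readout taken in the same wells.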

[7] = qHTS assay for small molecule agonists of the antioxidant response element (ARE) signaling pathway - cell viability counter screen (AID 743203; calls by dose curve; note: nearly all actives have a fitted effect of over 55% in size)
Procedure, shortened: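 Compounds in DMSO were pinned onto ARE-bla HepG2 cells plated 5 hrs earlier at 2,000 cells/well. Sixteen hours later at 37C/5% CO2, CellTiter-Glo was added and luminescence measured after 30 min at room temperature.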

[8] = qHTS assay for small molecule activators of the heat shock response signaling pathway - cell viability counter screen (AID 743209); note: nearly all actives have a fitted effect of over 50% in size
Procedure, shortened: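 Counter screen for cytotoxicity in HeLa HSE-bla reporter cells. Treatment was 5 h at 37 C; viability was detected by luminescent ATP assay (CellTiter-Glo) in the same wells as the beta-lactamase read.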

[9] = qHTS assay for small molecule activators of the heat shock response signaling pathway (AID 743210; active = well fitted activation curve with a large enough effect in the signal ratio in the repeat runs, with a control signal flat, not every such curve was filed as active; the % refers to the signal ratio;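 note: HeLa cells with beta-lactamase reporter driven by heat shock elements; series mostly up to about 63 µM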)
Procedure, shortened: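 In HSE-bla HeLa cells, 5 h compound incubation (37 C) precedes addition of LiveBLAzer B/G substrate; after 2.5 h at room temperature, fluorescence intensity indicates reporter induction.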

[10] = qHTS assay to identify small molecule agonists of the peroxisome proliferator-activated receptor delta (PPARd) signaling pathway - cell viability counter screen (AID 743211); note: nearly all actives have a fitted effect of over 55% in size
Procedure, shortened: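 HEK293H PPARd-bla, 3000 cells/well; 5 h preincubation 37C/5% CO2; cpd in DMSO, 17 h 37C; B/G FRET substrate 2 h RT; CellTiter-Glo 30 min RT, luminescence.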

[11] = biological target: Peroxisome proliferator-activated receptor delta (Homo sapiens) (UniProt Q03181); assay: qHTS assay to identify small molecule agonists of the peroxisome proliferator-activated receptor delta (PPARd) signaling pathway (AID 743212; calls by dose curve)
Procedure, shortened: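 HEK293H UAS-bla reporter cells, human PPARd system; compounds delivered in DMSO after 5 h plating, then at 37 C. Beta-lactamase FRET read, 2 h RT substrate step.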

[12] = qHTS assay to identify small molecule antagonists of the peroxisome proliferator-activated receptor delta (PPARd) signaling pathway - cell viability counter screen (AID 743213); note: nearly all actives have a fitted effect of over 50% in size
Procedure, shortened: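 Viability counter-screen, qHTS format: PPARd-bla HEK293H, L165041 300 nM final, 17 h compound exposure at 37 C, CellTiter-Glo luminescence after 30 min RT.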

[13] = biological target: Peroxisome proliferator-activated receptor delta (Homo sapiens) (UniProt Q03181); assay: qHTS assay to identify small molecule antagonists of the peroxisome proliferator-activated receptor delta (PPARd) signaling pathway (AID 743215; active = well fitted inhibition curve with a large enough effect in the signal ratio in the repeat runs, not every such curve was filed as active; the % refers to the signal ratio;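 note: cells stimulated with agonist L165041 at 300 nM final during compound exposure; series mostly up to about 62 µM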)
Procedure, shortened: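 With L165041 present at 300 nM final, compounds were incubated 17 h at 37 C on PPARd UAS-bla HEK293H cells. A FRET-based beta-lactamase substrate was then applied for 2 h at room temperature and fluorescence intensity recorded.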

[14] = qHTS assay to identify small molecule agonists of the farnesoid-X-receptor (FXR) signaling pathway - cell viability counter screen (AID 743218); note: nearly all actives have a fitted effect of over 45% in size
Procedure, shortened: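 After 16 h at 37 C with test compounds, FXR-bla HEK 293T cells were given LiveBLAzer B/G substrate for 2 h at RT and then CellTiter-Glo; luminescence was taken after 30 min.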

[15] = qHTS assay to identify small molecule antagonists of the farnesoid-X-receptor (FXR) signaling pathway - cell viability counter screen (AID 743221; active = well fitted cell-killing curve with a large enough effect in the repeat runs, not every such curve was filed as active; note: nearly all actives have a fitted effect of over 50% in size)
Procedure, shortened: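 Luminescence from CellTiter-Glo measures cytotoxicity in GeneBLAzer FXR-UAS-bla HEK 293T cells. Cells were exposed to compounds with 50 uM chenodeoxycholic acid (final) for 16 h at 37 C, in wells also used for the reporter readout.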

[16] = biological target: Vitamin D3 receptor (Homo sapiens) (UniProt P11473); assay: qHTS assay to identify small molecule agonists of the vitamin D receptor (VDR) signaling pathway (AID 743222; calls by dose curve)
Procedure, shortened: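 VDR-bla cells were seeded, left 4 h, treated with compounds in DMSO for 16 h, incubated 2 h at RT with B/G FRET substrate, and read for fluorescence.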

[17] = biological target: Vitamin D3 receptor (Homo sapiens) (UniProt P11473); assay: qHTS assay to identify small molecule antagonists of the vitamin D receptor (VDR) signaling pathway (AID 743223; active = well fitted inhibition curve with a large enough effect in the signal ratio in the repeat runs, not every such curve was filed as active; the % refers to the signal ratio)
Procedure, shortened: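 Antagonist mode uses 1alpha,25-dihydroxyvitamin D3 at 3 nM final as stimulus. VDR-bla cells receive compounds in DMSO, incubate 16 h at 37C, then a beta-lactamase FRET substrate for 2 h at room temperature before fluorescence measurement.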

[18] = qHTS assay for small molecule agonists of the antioxidant response element (ARE) signaling pathway (AID 743202; active = well fitted activation curve with a large enough effect in the signal ratio in the repeat runs, not every such curve was filed as active; the % refers to the signal ratio)
Procedure, shortened: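 An ARE-responsive beta-lactamase gene stably integrated in HepG2 cells serves as reporter. After 5 h plating and 16 h compound incubation at 37 C, fluorescence of the B/G FRET substrate was measured.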

[19] = biological target: Bile acid receptor (Homo sapiens) (UniProt Q96RI1); assay: qHTS assay to identify small molecule antagonists of the farnesoid-X-receptor (FXR) signaling pathway (AID 743217; active = well fitted inhibition curve with a large enough effect in the signal ratio in the repeat runs, not every such curve was filed as active; the % refers to the signal ratio)
Procedure, shortened: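 In this cell-based antagonist screen, inhibition of CDCA-driven (50 uM final) UAS-beta-lactamase expression in HEK 293T cells was measured by FRET fluorescence following 16 h compound exposure at 37 °C.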

[20] = biological target: Bile acid receptor (Homo sapiens) (UniProt Q96RI1); assay: qHTS assay to identify small molecule agonists of the farnesoid-X-receptor (FXR) signaling pathway (AID 743220; active = well fitted activation curve with a large enough effect in the signal ratio in the repeat runs, not every such curve was filed as active; the % refers to the signal ratio)
Procedure, shortened: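 Beta-lactamase reporter under UAS control in GeneBLAzer FXR HEK 293T cells (5000/well) measured with LiveBLAzer FRET substrate after 2 h at room temperature. Compound exposure lasted 16 h at 37C.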

Aryl hydrocarbon receptor (Homo sapiens), sequence (P35869 whole entry, looked up): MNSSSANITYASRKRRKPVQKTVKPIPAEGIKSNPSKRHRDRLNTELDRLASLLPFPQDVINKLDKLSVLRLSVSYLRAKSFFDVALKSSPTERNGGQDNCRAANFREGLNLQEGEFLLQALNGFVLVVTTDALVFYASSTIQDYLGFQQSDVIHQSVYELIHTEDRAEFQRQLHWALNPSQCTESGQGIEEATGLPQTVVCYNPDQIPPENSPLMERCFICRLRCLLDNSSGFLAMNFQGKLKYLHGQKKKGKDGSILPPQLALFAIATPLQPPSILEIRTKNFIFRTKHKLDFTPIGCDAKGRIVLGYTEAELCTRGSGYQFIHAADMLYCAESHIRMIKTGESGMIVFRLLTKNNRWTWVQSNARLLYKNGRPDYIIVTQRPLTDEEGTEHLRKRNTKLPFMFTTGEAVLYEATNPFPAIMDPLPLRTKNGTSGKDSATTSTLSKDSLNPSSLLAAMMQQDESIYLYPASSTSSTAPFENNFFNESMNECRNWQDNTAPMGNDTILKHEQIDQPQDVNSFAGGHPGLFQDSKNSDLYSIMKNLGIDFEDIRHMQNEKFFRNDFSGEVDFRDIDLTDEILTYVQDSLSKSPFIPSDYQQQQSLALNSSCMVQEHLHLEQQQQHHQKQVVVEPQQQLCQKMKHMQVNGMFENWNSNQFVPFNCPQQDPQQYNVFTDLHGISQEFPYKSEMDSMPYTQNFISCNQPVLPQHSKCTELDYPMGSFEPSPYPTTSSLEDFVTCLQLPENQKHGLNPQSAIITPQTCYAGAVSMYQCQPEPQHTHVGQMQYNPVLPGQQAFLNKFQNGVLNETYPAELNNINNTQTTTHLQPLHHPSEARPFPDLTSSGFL
Peroxisome proliferator-activated receptor delta (Homo sapiens), sequence (Q03181 whole entry, looked up): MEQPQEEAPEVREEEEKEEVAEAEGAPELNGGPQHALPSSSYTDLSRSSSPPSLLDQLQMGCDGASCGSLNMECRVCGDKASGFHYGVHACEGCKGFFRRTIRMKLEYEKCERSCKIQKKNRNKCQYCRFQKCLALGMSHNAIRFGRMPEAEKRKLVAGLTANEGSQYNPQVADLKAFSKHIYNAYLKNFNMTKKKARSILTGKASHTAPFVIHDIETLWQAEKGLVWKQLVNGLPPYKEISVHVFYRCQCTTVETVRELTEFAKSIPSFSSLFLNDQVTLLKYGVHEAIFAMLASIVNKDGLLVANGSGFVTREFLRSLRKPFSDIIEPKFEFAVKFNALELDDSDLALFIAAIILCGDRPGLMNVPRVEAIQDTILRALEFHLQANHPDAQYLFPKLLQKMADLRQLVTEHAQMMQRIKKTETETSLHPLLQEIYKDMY
Bile acid receptor (Homo sapiens), sequence (Q96RI1 whole entry, looked up): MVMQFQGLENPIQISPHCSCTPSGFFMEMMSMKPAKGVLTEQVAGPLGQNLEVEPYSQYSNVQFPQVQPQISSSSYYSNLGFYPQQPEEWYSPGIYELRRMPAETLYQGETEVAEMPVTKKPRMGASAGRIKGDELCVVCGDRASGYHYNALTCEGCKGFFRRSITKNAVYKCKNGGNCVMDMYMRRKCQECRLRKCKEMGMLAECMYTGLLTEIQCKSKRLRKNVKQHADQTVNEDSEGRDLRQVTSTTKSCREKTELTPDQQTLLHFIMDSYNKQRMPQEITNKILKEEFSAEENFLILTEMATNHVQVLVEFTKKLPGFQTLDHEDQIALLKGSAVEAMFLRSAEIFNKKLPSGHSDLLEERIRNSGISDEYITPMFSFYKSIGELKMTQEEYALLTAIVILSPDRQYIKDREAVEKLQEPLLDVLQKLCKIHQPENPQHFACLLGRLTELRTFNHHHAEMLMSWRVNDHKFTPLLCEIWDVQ
Peroxisome proliferator-activated receptor gamma (Homo sapiens), sequence (P37231 whole entry, looked up): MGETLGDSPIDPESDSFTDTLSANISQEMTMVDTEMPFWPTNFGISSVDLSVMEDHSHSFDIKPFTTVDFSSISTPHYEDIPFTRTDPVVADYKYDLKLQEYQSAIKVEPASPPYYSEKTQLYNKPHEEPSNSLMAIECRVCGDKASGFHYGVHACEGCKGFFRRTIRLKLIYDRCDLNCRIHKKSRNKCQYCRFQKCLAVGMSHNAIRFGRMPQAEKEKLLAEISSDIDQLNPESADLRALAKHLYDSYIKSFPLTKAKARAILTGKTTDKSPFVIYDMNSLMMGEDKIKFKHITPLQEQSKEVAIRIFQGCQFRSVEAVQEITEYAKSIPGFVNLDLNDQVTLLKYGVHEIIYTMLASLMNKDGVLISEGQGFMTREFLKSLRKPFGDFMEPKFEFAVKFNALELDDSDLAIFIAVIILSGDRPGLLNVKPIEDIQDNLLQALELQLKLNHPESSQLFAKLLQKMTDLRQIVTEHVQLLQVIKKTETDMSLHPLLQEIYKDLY
Vitamin D3 receptor (Homo sapiens), sequence (P11473 whole entry, looked up): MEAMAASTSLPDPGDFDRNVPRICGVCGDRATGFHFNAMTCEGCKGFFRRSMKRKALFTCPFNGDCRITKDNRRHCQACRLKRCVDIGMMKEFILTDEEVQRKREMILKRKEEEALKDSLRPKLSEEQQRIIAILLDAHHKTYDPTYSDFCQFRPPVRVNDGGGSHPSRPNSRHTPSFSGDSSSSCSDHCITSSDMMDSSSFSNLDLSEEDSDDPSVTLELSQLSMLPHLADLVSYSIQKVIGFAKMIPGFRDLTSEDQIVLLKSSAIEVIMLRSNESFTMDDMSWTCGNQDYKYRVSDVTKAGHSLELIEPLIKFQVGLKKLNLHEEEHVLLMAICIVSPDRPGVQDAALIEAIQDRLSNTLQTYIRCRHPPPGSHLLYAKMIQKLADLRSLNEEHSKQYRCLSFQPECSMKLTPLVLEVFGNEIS

Structure (SMILES)	Potency [1]	Potency [2]	Potency [3]	outcome [4]	Potency [5]	outcome [6]	Potency [7]	outcome [8]	outcome [9]	Potency [10]	outcome [11]	Potency [12]	Potency [13]	Potency [14]	Potency [15]	outcome [16]	outcome [17]	Potency [18]	outcome [19]	outcome [20]
CCCCNC(=O)NCCCC	inactive	inactive	inactive	inactive	inactive	inactive	inactive	inactive	inactive	inactive	inactive	inactive	inactive	inactive	inactive	inactive	inactive	–	–	–
O=C(O)c1ccccc1OP(=O)(O)O	inactive	inactive	inactive	inactive	inactive	inactive	–	–	inactive	inactive	inactive	–	inactive	inactive	–	inactive	inactive	inactive	–	–
COC(=O)c1c(Cl)c(Cl)c(C(=O)OC)c(Cl)c1Cl	inactive	inactive and 48.6 µM (active)	inactive	inactive	inactive	inactive	inactive	inactive	inactive	inactive	inactive	inactive	inactive	inactive	–	inactive	–	–	inactive	inactive
O=C1CC2CC1C1CCCC21 (centres undefined)	inactive	inactive	inactive	inactive	inactive	inactive	inactive	inactive	inactive	inactive	inactive	inactive	–	–	–	–	–	–	inactive	inactive
C[C@H](NC(CCc1ccccc1)C(=O)O)C(=O)N1CCC[C@H]1C(=O)O (some centres undefined)	inactive	inactive	inactive	inactive	inactive	inactive	inactive	–	inactive	inactive	inactive	–	inactive	inactive	inactive	inactive	inactive	inactive	–	–
Nc1ccc(S(=O)(=O)Nc2ccnn2-c2ccccc2)cc1	inactive	inactive	inactive	inactive	inactive	inactive	inactive	–	inactive	inactive	–	inactive	–	inactive	inactive	inactive	inactive	inactive	inactive	inactive
N=C(N)c1ccccc1	inactive	inactive	inactive	inactive	inactive	inactive	–	inactive	inactive	inactive	inactive	inactive	inactive	–	inactive	inactive	–	inactive	–	–
CCCCCCCCCCCCCCCCC	inactive	inactive	inactive	inactive	inactive	inactive	–	inactive	inactive	inactive	inactive	inactive	inactive	inactive	inactive	inactive	inactive	inactive	inactive	inactive

— PubChem BioAssay (Tox21)
